Experimental data as given in PubChem BioAssay (Tox21).
Inconclusive results are not listed. Calls of active or inactive are those of the source. The call rests on the fitted dose curve. Residues, ends and D or L forms follow the SMILES beside them.

Tests used:
[1] = biological target: Acetylcholinesterase (Homo sapiens) (UniProt P22303); test: Acetylcholinesterase (AChE) small molecule antagonists: colormetric cell-based qHTS assay (AID 1347395); further: nearly all actives have a fitted effect of over 30% in size
Sequence of Acetylcholinesterase (Homo sapiens) (P22303 whole entry, looked up): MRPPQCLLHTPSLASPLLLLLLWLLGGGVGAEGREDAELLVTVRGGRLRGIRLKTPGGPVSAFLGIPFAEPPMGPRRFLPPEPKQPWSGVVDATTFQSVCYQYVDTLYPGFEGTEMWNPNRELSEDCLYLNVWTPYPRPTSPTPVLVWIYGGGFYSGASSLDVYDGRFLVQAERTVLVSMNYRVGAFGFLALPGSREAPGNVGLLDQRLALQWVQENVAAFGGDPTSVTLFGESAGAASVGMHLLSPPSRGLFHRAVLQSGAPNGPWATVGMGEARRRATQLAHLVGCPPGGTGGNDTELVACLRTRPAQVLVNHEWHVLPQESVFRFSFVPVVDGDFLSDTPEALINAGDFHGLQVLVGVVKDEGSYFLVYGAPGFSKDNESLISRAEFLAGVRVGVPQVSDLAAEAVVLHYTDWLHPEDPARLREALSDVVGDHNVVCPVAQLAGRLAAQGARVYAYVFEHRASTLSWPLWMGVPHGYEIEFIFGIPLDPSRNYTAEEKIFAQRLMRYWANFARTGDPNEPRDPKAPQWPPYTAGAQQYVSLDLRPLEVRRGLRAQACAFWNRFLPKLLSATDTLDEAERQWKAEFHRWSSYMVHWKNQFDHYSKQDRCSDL
Method in brief: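 SH-SY5Y cells, plated overnight at 37 C, were exposed to compounds for 30 min at 37 C and 5% CO2. Acetylthiocholine plus DTNB was then added, and thiocholine from endogenous AChE was quantified colorimetrically after 90 min at 37 C.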

[2] = biological target: Acetylcholinesterase (Homo sapiens) (UniProt P22303); test: Acetylcholinesterase (AChE) small molecule antagonists: enzyme-based qHTS assay (AID 1347397); conditions: Potency: AChE enzyme activity inhibition; outcome: AChE enzyme activity inhibition; further: nearly all actives have a fitted effect of over 55% in size
Method in brief: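 Enzyme inhibition was scored from DTNB-detected thiocholine formed by recombinant human AChE acting on acetylthiocholine. The 30 min compound preincubation and 10 min substrate reaction were both run at room temperature, with DMSO as vehicle control.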

[3] = biological target: Acetylcholinesterase (Homo sapiens) (UniProt P22303); test: Acetylcholinesterase (AChE) small molecule antagonists: fluorescence cell-based qHTS assay (AID 1347398); conditions: Potency: AChE activity; outcome: AChE activity; further: nearly all actives have a fitted effect of over 50% in size
Method in brief: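 Endogenous acetylcholinesterase of SH-SY5Y neuroblastoma cells is measured in situ. After overnight attachment and 30 min compound exposure, cells receive acetylthiocholine and Thiolite Green; fluorescence is read after 40 min at room temperature.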

[4] = biological target: Acetylcholinesterase (Homo sapiens) (UniProt P22303); test: Acetylcholinesterase (AChE) small molecule antagonists: enzyme-based qHTS assay with human liver microsomes (AID 1347399); conditions: Potency: qHTS inhibition; outcome: qHTS inhibition; further: nearly all actives have a fitted effect of over 60% in size
Method in brief: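 Recombinant human AChE (50 mU/mL in the enzyme mix) and human liver microsomes (0.25 mg/mL final) were preincubated with compound and NADPH (0.25 mg/mL final) for 30 min at 37 C. Acetylthiocholine/DTNB was then added; thiocholine was read colorimetrically after 10 min at room temperature.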
On the % scale 0 is the no-effect control and ±100 the full control effect.

C=C(C)CCCC(C)CCO (stereo unspecified)
inactive: Potency [1] | Potency [2] | Potency [3] | Potency [4]

CC(C)(O)C(=O)O
inactive: Potency [1] | Potency [2] | Potency [3]

O=C1CCC(=O)N1
inactive: Potency [1] | Potency [2] | Potency [3] | Potency [4]

O=C1CCCN1C1CCCCC1
inactive: Potency [1] | Potency [2] | Potency [3]

CC(=O)S[C@@H]1CC2=CC(=O)CC[C@]2(C)[C@H]2CC[C@@]3(C)[C@@H](CC[C@@]34CCC(=O)O4)[C@H]12
inactive: Potency [1] | Potency [2] | Potency [3]

C=CCCCCCCCCCCC
inactive: activity, negative = inhibition [1] -0.0098% [at 10.5 µM] | activity change, negative = inhibition [2] 0.273% [at 10.5 µM] | activity change, negative = inhibition [3] 5.55% [at 10.5 µM] | activity change, negative = inhibition [4] 0.324% [at 10.5 µM]

CCCCCCCCCCOCC(O)CN (stereo unspecified)
inactive: Potency [1] | Potency [2] | Potency [3]

Cc1nc([N+](=O)[O-])cn1-c1ccc([N+](=O)[O-])cc1
inactive: Potency [1] | Potency [2] | Potency [3]

FC(F)(F)c1ccc(Cl)cc1Cl
inactive: Potency [1] | Potency [2] | Potency [3] | Potency [4]

CCCSS/C(CCO)=C(\C)N(C=O)Cc1cnc(C)nc1N
inactive: Potency [1] | Potency [2] | Potency [3] | Potency [4]

O=C(O)/C=C/c1ccc(O)c(O)c1
inactive: Potency [1] | Potency [2] | Potency [3]

O=C(O)/C=C(\CC(=O)O)C(=O)O
inactive: Potency [1] | Potency [2] | Potency [3] | Potency [4]

O=C(CCCCCCC(=O)Nc1ccccc1)NO
inactive: Potency [1] | Potency [2] | Potency [3]

O=C(O)c1ccc2c(c1)nc(C(=O)NC1CCN(C3CC3)CC1)n2Cc1cc(-c2ccc(Cl)s2)on1
inactive: activity, negative = inhibition [1] -6.96% [at 23.6 µM] | activity change, negative = inhibition [2] 2.26% [at 23.6 µM] | activity change, negative = inhibition [3] -24.8% [at 23.8 µM]

CCC(O)C(C)(C)C (stereo unspecified)
inactive: Potency [1] | Potency [2] | Potency [3]

Cc1cc(OI)c(C(C)C)cc1-c1cc(C(C)C)c(OI)cc1C
inactive: Potency [1] | Potency [2] | Potency [3] | Potency [4]

CCCCCCCCCCCCSC
inactive: Potency [1] | Potency [2] | Potency [3]

Cc1ccc(S(=O)(=O)C(I)I)cc1
inactive: Potency [1] | Potency [2] | Potency [3]

CC(C)(C)CC(C)(C)c1ccc(OCCO)cc1
inactive: Potency [1] | Potency [2] | Potency [3] | Potency [4]

COc1ccc(C(=O)Nc2nc3ccccc3c(NCc3ccccc3)c2C#N)cc1
inactive: Potency [1] | Potency [2] | Potency [3] | Potency [4]

CNC(=O)C(c1ccccc1)c1ccccc1
inactive: Potency [1] | Potency [2] | Potency [3] | Potency [4]

C/C=C(/C(=C/C)c1ccc(OC(C)=O)cc1)c1ccc(OC(C)=O)cc1
inactive: Potency [1] | Potency [2] | Potency [3]

CCN(CC)c1cccc(C)c1
inactive: Potency [1] | Potency [2] | Potency [3]

COCCCOCCCOC
inactive: Potency [1] | Potency [2] | Potency [3] | Potency [4]

COc1cc(C(=O)OCCCN2CCCN(CCCOC(=O)c3cc(OC)c(OC)c(OC)c3)CC2)cc(OC)c1OC
inactive: Potency [1] | Potency [2] | Potency [3] | Potency [4]

CCCC(=O)O[C@]1(C(=O)CCl)[C@@H](C)C[C@H]2[C@@H]3CCC4=CC(=O)C=C[C@]4(C)[C@@]3(F)C(=O)C[C@@]21C
inactive: Potency [1] | Potency [2] | Potency [3] | Potency [4]

CCCCCCC1CCC(=O)O1 (stereo unspecified)
inactive: Potency [1] | Potency [2] | Potency [3] | Potency [4]

CN(C)c1ccc(C=O)cc1
inactive: Potency [1] | Potency [2] | Potency [3]

CC(=O)N[C@@H](CO)C(=O)N[C@@H](CC(=O)O)C(=O)N[C@@H](CCCCN)C(=O)N1CCC[C@H]1C(=O)O (Ac-SDKP-OH)
inactive: Potency [1] | Potency [2] | Potency [3]

NS(=O)(=O)c1cc(C(=O)NN2C[C@H]3[C@H]4CCC(C4)[C@H]3C2)ccc1Cl
inactive: Potency [1] | Potency [2] | Potency [3]

O=C(CCS)OCC(COC(=O)CCS)(COC(=O)CCS)COC(=O)CCS
inactive: Potency [1] | Potency [2] | Potency [3]

C[C@@H]1C[C@H]2[C@@H]3CCC4=CC(=O)C=C[C@]4(C)[C@@]3(Cl)[C@@H](O)C[C@]2(C)[C@@]1(OC(=O)c1ccco1)C(=O)CCl
inactive: Potency [1] | Potency [2] | Potency [3]

COc1cc(OC)cc(OC)c1
inactive: Potency [1] | Potency [2] | Potency [3]

CC(=O)SCC(CC(=O)c1ccc(C)cc1)C(=O)O (stereo unspecified)
inactive: Potency [1] | Potency [2] | Potency [3] | Potency [4]

CCCCCCCCCC#N
inactive: Potency [1] | Potency [2] | Potency [3] | Potency [4]

O=c1[nH][nH]c(=O)c2cc([N+](=O)[O-])ccc12
inactive: Potency [1] | Potency [2] | Potency [3] | Potency [4]

N#CCN(CC#N)CCN(CC#N)CC#N
inactive: Potency [1] | Potency [2] | Potency [3]

CC(C)C(=O)OCCc1ccccc1
inactive: Potency [1] | Potency [2] | Potency [3]
